Test results reported in the supplement of paper PMC12632987.

B1: uchl1_122_7447 (protein)
chain: TVTVEVVGRRADIEAIAAVIRAVFAAAGIKVDVEIEELSPTTAKLTVTITVPPVTDEQVDATIAALAAAMAALVEAEGISRALAGIAFTRVERALRRAAA
B2: uchl1_122_7448 (protein)
chain: TVTVEVVGRREDIELIAAVIREVFAAAGIEVDVEIEELSPTTARLVVTIRAPPMTDAQVDATIAALAAAMARLVEEAGISRALAGIAFTRVERALRRAAA
B3: uchl1_143_7465 (protein)
chain: GSMHMETLTVERTMTEDTTLEEVYALLEEAAKKAIAEGKDLVVIFTVSSDPNHRLRANTLARRAARRIIQEYGKEIRRLEVLLRDAETGKVDLIALHDGR
B4: uchl1_122_7446 (protein)
chain: MLTVEVLVSSSLSERVLEILEEYAAALLDNLEVEREEVSPGTRLLTFTGELKDVSEDEIRAIREEALARLAELQDLTPNEKVSFGNALRRIERQVMAARR
B5: uchl1_143_7466 (protein)
chain: GPAPVPVLRVERTWTADTTLEEVLALLREAAERAIKEGKDLEVIFTVSPDPNHRLRANTLARRAGKEITQELGKRIRRLRVLLRDAETGKVDLIYEHDGR
B6: uchl1_122_7449 (protein)
chain: TETVEVVGRRADVEAIAATIRAVFASHGLTVDTTITELSPTTARLTVTVTLPPISDAQVAALEAALEAAMAALVEREGISRAFAGIATTRVIRAVRRAAA
B7: uchl1_122_7443 (protein)
chain: MLTIEVKVSSSLSERTLEILKKYAEKLLENPKFEVKELSPGTKLLTITGELKDVSDEEILEIRNEALEEAGKDQSITPNERVSFGNALRTISRQVARALA
B8: uchl1_122_7445 (protein)
chain: MLTVEVLVSSSMSPEVLAILEEYASRLLDDLEVEREKVSPGTVLLTFRGRLKDVSEEEIRAIREEALARLAKLQDLTPNEKVSFGNALRRIERQVMRARR
B9: uchl1_143_7456 (protein)
chain: PPAPVPVHRVTIEVTREDTPEEIRARLEAAVAEAAAAGAALEITVVVTSDPNVRVMANTVARRVAREAARRYRDTLPSLRIVLRDRETGKEQLIAEADFR
B10: uchl1_143_7468 (protein)
chain: GPAVEPVETVTITVTPDTTPEELRARLLAAIDAALAAGKALTITIVVPPDANLRVMANTVAKRVAREVARAHGDRLRRLTIRARDAATGKTQLLAEVVNP
B11: uchl1_122_7440 (protein)
chain: MITIEIEVSSSLSEKGLEILAEAAKKLLDNAKIEVKEKSPSTKLITITGELKDLSEEEILEIENEALEEAGKDQSLTPNQRVSFGNALRRLAIQYAKAKA
B12: uchl1_143_7459 (protein)
chain: GSPEEEVEVIEVTIEPTDTPEQIREKITKALKEAVELEKDTRIVITVPPDPNLKLMVNTVARRELKKIAQEYPEKTKTITVEARDAETGKVDLLAEYVKE
B13: uchl1_143_7458 (protein)
chain: GLEAIPVLEVHLRVTPADTPEEIRARLMAAIEEAAAAGKALRIVITVEGDANLRVMVGNVAKRVAREAARRYGATLPSLTIVARDAETGREQLLAEADFR
B14: uchl1_122_7442 (protein)
chain: MLTIEVDVASSVSERTLEILKEYAEELLEDAEFSVEKKSPGTKLLTIKGKLKDVSDDEILEIENKALERAGKDQSITPNERVSFGNALRKIARQVARARA
B15: uchl1_143_7454 (protein)
chain: GMVHMEVEVIHIEVSEEDTPEEIREKIMEAMKKAVEKGKAIRIIITVPPDANKRLMVNTTARRAAREFAQEYKDKLKYLEIYARDKETGKEDLIAEIINP
B16: uchl1_122_7444 (protein)
chain: MLTVEVLVSSSLSEEVLEILEEYASKLLEDLEVEKKKVSPGTILITFTGELKDVSEEEIREIREEALERLSKLQNLTPNEKVSFGNALRRIERQVMQAKK
B17: uchl1_143_7470 (protein)
chain: GRPTPPTLTVNLTFDETTTPEEIRAALNAAIDEAAAAGKNLTITITVPADSNKRLMVTTVARRVAREAAKRYRDKLPELRILATDAATGKTQLIAEYVNE
B18: uchl1_143_7460 (protein)
chain: GAAPLPVLRTTIEVSEEDTPEEIYARIKAAIEEAIAAGKAAEVTIVVPPNPNVRVMVNNVAKRAARDVAKEYAGKVKEIRIYLEDRETGKRQLVAEVVNP
B19: uchl1_143_7463 (protein)
chain: EEVELEVIHIEVTLTEDTTLEEVRALVEEAARLSIETGKHVVLTATVSNDPNHRLRANTMLRRAAREVIQERGAEIPKLVILLRDAETGKEDVIAEFDNR
B20: uchl1_122_7441 (protein)
chain: MVTIEVEVSSSLSPEALAILAEAAAELLEDARVEVRELSPSTLLITITGRLKDLSPEEIREIENRALERLGRDQSLTPNQRVSAGNALRRLARQYARAKA
B21: uchl1_143_7461 (protein)
chain: ALEPLPVQKTTIEVSESDTPEEIYERIKAAIEAAIAAGKAAEVTIVVPPDPNVRVMVNNVAKRAAREVAQEHADKVKRITINLTDKETGKTEVVAEVVRP
B22: uchl1_122_7450 (protein)
chain: SETVEVVGRREALEAIAAAIREVLAAFGAEVEVRIEELSPNTARLTVTIRLPPISDARLAELLEALEAAMRRLVEERGVPAATAGLAYSRVARAIRRAAA
B23: uchl1_122_7452 (protein)
chain: TETVEVVGRRKDIELIAAAIREVAAAAGWTADVEIEELSENTAKLTVTVTLPPVSDAAVDAAEAALEAAMRRLVEEEGLSRAFVGIATTRVIRAIRRAAA
B24: uchl1_143_7467 (protein)
chain: GPAAEPVLEVTIRVTRDTTPEELRARLLAAIDEAIAAGKALKITIEIPPDANLRVMVNTVAKRVAREVAKARGAELKRLVILGRDSATGKEQVLAEVVNP
B25: uchl1_143_7469 (protein)
chain: APEPIEHIEVTIEVAETDTFEEIHARISAAIDAAIALGRRTELTIRLVVPTTASANLRVMVNTAARRALREHADHLEDASISGEQRPGKAVLVIRVLTKA
B26: uchl1_122_7451 (protein)
chain: SETVEVVGRRRDIELIAEAIKEVFEKFGVKVEVEIEELSPTTAKLTVTITVPPISDEELEALLAALEEAMRRLVEEEGVPRATAGLAYSRTARAVKRAAA
B27: uchl1_143_7464 (protein)
chain: GSAPRPVIHLERTLSADTTLEEVEALVREAAELSVETGAPVVLTFTVSGDPNHRLRAHTMLRRAARRVIQELADRIPELRVLLRDEKTGKTQLIAHFDNR
B28: uchl1_143_7462 (protein)
chain: GAPALPVLRTTIEVTREDTPEEIHARIVAAIREAIAAGKAAEVTIVVPPDPNVRVMVNNVAKRAAREVAQEHADAVKRITIRLRDRETGRTQLVALVERP
B29: uchl1_143_7457 (protein)
chain: GPEVVPVRRVEITVTRADTPEEIEARLLAAVREAAAAGEALLITITVEGDANLRVMVGNVAKRVARRAAREYGDTLPSLRIIARDAETGKEQLLAEVDNR
B30: uchl1_122_7453 (protein)
chain: TETVEVVGRRRDVEILAAVIREVFAAAGWTAEVTIEELSPTTARLVVTVTLPPASDEAVDALVAALEAAFREAVEKEGISRAFAGIAYTRVARAVRRAAA
B31: uchl1_122_7439 (protein)
chain: MLTIEVDVTSSLSPEGLAILREYASELLDNPEFEEELVSPGTLRLTFTGELKDLTPEQIREIANRALARAGADQSLTPNERVSLGNAIRRIARQVARARA
B32: uchl1_143_7455 (protein)
chain: GHHMLEVEKIEIEVEETDTPEEIKKKIMEAMKKAVAKGKAIEIIITVPPDANFRLMVNTVAKRAAREFAKEYKDKLKYLKIYARDKETGKEDLIAEIVNP

Target: UCHL1, P09936
Assay: median log2 fold change of GCK-ALFA target abundance (FLAG IP / Myc IP barcode read proportion) (log2 ratio); each designed protein is fused to an ALFA-tag nanobody in HEK293 cells to bring the named protein to FLAG-tagged glucokinase (GCK); Myc marks an untargeted standard; higher = target protein stabilised (more abundant)
Details: target protein: 3xFLAG-MCP-GCK-ALFA reporter; HEK293 landing pad (RPLP)
Outline: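 Sequencing of reverse-transcribed, amplified circular RNA barcodes from anti-FLAG and anti-Myc immunoprecipitates provided the readout for an ALFA-nanobody-fused binder library recombined into HEK293 landing-pad cells. Those cells were induced with 2 μg mL^−1 doxycycline, transfected with a plasmid expressing a FLAG-tagged target and a Myc-tagged standard, and lysed after 48 h. Target abundance is the per-binder median log2 ratio of FLAG to Myc barcode read proportions. Only barcodes at a proportion of ≥10^−7 in both replicates and binders with ≥3 barcodes per replicate were kept, with a 10^−6 pseudocount added before the two replicates were pooled.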

Chain of UCHL1, P09936 (P09936 whole entry, looked up, the tested form may be a part): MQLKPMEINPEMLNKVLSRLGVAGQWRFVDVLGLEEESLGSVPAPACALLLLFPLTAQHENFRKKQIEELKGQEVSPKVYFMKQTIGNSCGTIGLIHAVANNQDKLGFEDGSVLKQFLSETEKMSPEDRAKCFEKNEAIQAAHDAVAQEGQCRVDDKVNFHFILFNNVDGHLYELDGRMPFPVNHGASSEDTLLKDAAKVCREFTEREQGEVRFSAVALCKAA

| Binder | median log2 fold change |
| --- | --- |
| B1 | -0.15 |
| B2 | 0.0437 |
| B3 | 0.138 |
| B4 | -0.238 |
| B5 | 0.0958 |
| B6 | 0.184 |
| B7 | 0.153 |
| B8 | -0.026 |
| B9 | 0.0928 |
| B10 | 0.11 |
| B11 | 0.144 |
| B12 | 0.347 |
| B13 | 0.147 |
| B14 | 0.271 |
| B15 | -0.0697 |
| B16 | 0.0563 |

| Binder | median log2 fold change |
| --- | --- |
| B17 | 0.272 |
| B18 | 0.0504 |
| B19 | 0.184 |
| B20 | 0.185 |
| B21 | 0.242 |
| B22 | 0.143 |
| B23 | 0.163 |
| B24 | -0.119 |
| B25 | 0.139 |
| B26 | -0.77 |
| B27 | 0.163 |
| B28 | 0.133 |
| B29 | 0.225 |
| B30 | -0.0277 |
| B31 | 0.0949 |
| B32 | 0.157 |
